Compound activity deposited in PubChem BioAssay by Paczesny and Yang Labs, IUPUI and University of Michigan.
The full list was thinned out, with hits kept by preference.
ST2 inh: blocks human ST2 binding to IL-33; AlphaLISA ST2-Fc/biotin-IL-33 interaction, 1 h; AID 1259354; Q01638; inhibition, % for hits at 17 µM; 78,000 tested, 2.3% active; in the data active = inhibition above about 30%
Target sequence (Q01638 whole entry, looked up): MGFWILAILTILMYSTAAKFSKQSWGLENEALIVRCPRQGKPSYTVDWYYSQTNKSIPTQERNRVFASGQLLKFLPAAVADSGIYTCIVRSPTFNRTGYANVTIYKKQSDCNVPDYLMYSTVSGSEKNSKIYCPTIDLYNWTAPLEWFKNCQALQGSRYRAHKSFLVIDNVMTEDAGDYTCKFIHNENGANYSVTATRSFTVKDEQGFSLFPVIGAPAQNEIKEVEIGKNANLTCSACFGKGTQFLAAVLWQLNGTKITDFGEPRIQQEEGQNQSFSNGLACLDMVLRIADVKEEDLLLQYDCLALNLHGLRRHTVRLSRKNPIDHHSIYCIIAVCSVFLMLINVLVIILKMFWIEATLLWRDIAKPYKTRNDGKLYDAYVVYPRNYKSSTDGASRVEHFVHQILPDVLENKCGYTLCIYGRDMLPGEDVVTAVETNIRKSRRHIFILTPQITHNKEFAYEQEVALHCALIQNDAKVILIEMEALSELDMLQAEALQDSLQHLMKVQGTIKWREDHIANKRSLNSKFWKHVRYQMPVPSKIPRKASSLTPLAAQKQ
Starred values were filed as active, the others as inactive; i = inactive; ! = a repeat was not active.

SMILES	ST2 inh
Cc1ccccc1CN(CCO)Cc1ccccc1	i
C=CCN(Cc1ccccc1OCC)C(=O)c1cccc2c1OCCO2	i
CCSc1sc(SC#N)cc1SC#N	47.0%*
Oc1oc(-c2ccc(Br)cc2)nc1C=Nc1ccc(Br)cn1	i
O=[N+]([O-])c1cccc(S(=O)(=O)Nc2ccc(Cl)c(Cl)c2)c1	i
Nc1nc(-c2ccc(-c3ccccc3)cc2)cs1	i
CC(=O)N1CCC2(CC1)CC(=O)c1cc(OCC(=O)NCc3ccccn3)ccc1O2	i
CN(C)c1ccc(CN2CCc3c([nH]c4ccccc34)C2)cc1	32.0%*
N#CCSc1nc2c(sc3ccccc32)c(=O)n1CCc1c[nH]c2ccccc12	i
Cc1ccc(C)c(C(C)NC(=O)COc2ccccc2Cl)c1 (stereo not given)	i
Cc1cc2ccccc2n1CCC(=O)NCc1snnc1C(C)C	i
O=C1NC(c2cccc(Br)c2)Nc2ccccc21 (stereo not given)	i
CCN1C(=O)CSc2ccc(C(=O)NC3CCCC3)cc21	i
O=C(c1ccc(-n2ccnc2)cc1)N1CCCC(Nc2ccc3c(c2)OCCO3)C1 (stereo not given)	i
COc1ccc2cc3cc(C(=O)Nc4ccc(F)cc4F)oc3nc2c1	i
CN(C)c1ccc(NC(=O)CCC2CCCCC2)cc1	67.0%*
CCc1ccc(OCC(=O)Nc2ccc(N3CCN(C(C)=O)CC3)cc2)cc1	i
CC(=O)N(CN1C(=O)C2CCC(C)CC2C1=O)c1ccc(C)cc1 (stereo not given)	i
CCCc1[nH]nc2c1C(c1cc(Br)ccc1F)C(C#N)=C(N)O2 (stereo not given)	i
O=S(=O)(c1ccc(-c2csc(=Nc3ccc(Cl)cc3)n2CCCO)cc1)N1CCCC1	40.0%*
N#Cc1nc(COc2ccc(Cl)cc2)oc1N1CCCCC1	73.0%*
COc1ccc(S(=O)(=O)Nc2ccccc2Br)cc1OC	i
Fc1ccc(Nc2ncnc3c2cnn3-c2ccc(Cl)cc2)cc1	i
Cc1cc(Br)ccc1OCC(=O)N1CCN(c2ccccn2)CC1	i
CC(=O)c1ccc(NC2=C(N3CCCCC3)C(=O)c3ccccc3C2=O)cc1	59.0%*
SMILES	ST2 inh
O=C(O)c1ccc(S(=O)(=O)c2ccc3c(c2)C(=O)N(c2nccs2)C3=O)cc1	i
CCn1c2ccccc2c2cc(NC(=O)CSc3cc(=O)n(C)c4ccccc34)ccc21	i
COc1ccc2c(c1)CCc1c(C(=O)N3CCC(C)CC3)noc1-2	i
O=C(NC[C@H]1O[C@@H](CO)[C@@H](O)[C@H]1N1CCN(c2ccccc2)CC1)Nc1ccccc1	i
CCOC(=O)C1(C/C=C/c2ccccc2)CCCN(C(=O)Cn2cncn2)C1 (stereo not given)	i
O=C1OC(c2ccccc2)=C/C1=C\c1c(Cl)cccc1Cl	46.0%*
O=C(CN1C(=O)c2ccccc2C1=O)Nc1ccc(Br)cc1	34.0%*
O=C(O)c1c[nH]c2ccc(S(=O)(=O)N3CCCc4ccccc43)cc2c1=O	i
CCCCN1C(=O)c2ccccc2C1C(=O)NC1CCCCC1 (stereo not given)	i
CN(C)c1ccc(C(C2=C(O)CC(C)(C)CC2=O)C2C(=O)CC(C)(C)CC2=O)cc1 (stereo not given)	i
Fc1ccc(N2CCN(Cc3ccsc3)CC2)cc1	i
Cc1c(CN2CCC3(CC2)C(=O)NCCN3C)[nH]c2c(C)cccc12	30.0%*
CCn1cnc2cc(NCc3ccc(N(C)C)cc3)ccc21	52.0%*!
COc1ccc(-c2nc(CN3CCN(c4ccccc4)C(=O)C3)c(C)o2)c(F)c1	i
CCOC(=O)C1CCCN(C(=O)c2cn(CC)c(=O)c3cc(OC)c(OC)cc23)C1 (stereo not given)	i
CCOc1ccc(CN2CCCC(C(=O)N3CCCCCC3)C2)cc1 (stereo not given)	i
CC(C)CN1CC(C(=O)NCCS(=O)(=O)N2CCCC2)CC1=O (stereo not given)	i
O=C1NC(=Nc2ccccc2)SC1Cc1ccccc1 (stereo not given)	i
CC1=NN(c2ccc(Cl)c(C(=O)O)c2)C(=O)/C1=C\c1ccc(Br)cc1	i
Cc1ccsc1CN1CCC(CNC(=O)Nc2ccccc2)C1 (stereo not given)	i
O=[N+]([O-])c1ccc2nn(-c3ccccc3)nc2c1	i
C=CCOc1ccc(C2C(C(=O)OC)=C(C)N=C3SCCC(=O)N32)cc1OC (stereo not given)	i
OCc1ccc(-c2nccn2Cc2cc3ccccc3s2)o1	i
Cc1ccccc1NC(=O)c1ccc(C(=O)Nc2ccccc2C)cc1	i
Cc1ccc(C(=O)n2nc(C)c(Sc3ccccc3)c2C)cc1	i
SMILES	ST2 inh
O=[N+]([O-])c1cc(Cl)c2cccnc2c1O	i
CC(=O)c1ccc(NC(=O)Cc2ccccc2)cc1	i
CCc1ccc(NC(=O)CN2CCCN(Cc3cccc(F)c3)S2(=O)=O)cc1	i
CC(C)OCCCNC(=O)c1cc2cc3ccc(Cl)cc3nc2o1	i
CCC1=NOC(CNC(=O)CCc2nc3ccc(F)cc3[nH]2)C1 (stereo not given)	i
Cc1ccc2c(-c3ccc(CN(C)C)cn3)cccc2n1	i
N#C/C(=C/C=C/c1ccccc1)c1nc(-c2cccs2)cs1	60.0%*
COc1ccc(C(=O)Nc2ccc(-c3nc4cc(C)ccc4o3)c(O)c2)cc1Cl	30.0%*
CCCOc1cccc(C(=O)Nc2cccc(Br)c2)c1	i
CC(=O)c1ccc(N2CCN(S(=O)(=O)c3ccc4c(c3)CCN4C(=O)C3CC3)CC2)cc1	i
CCn1cnc2sc(C(=O)NCC3COc4ccccc4O3)c(C)c2c1=O (stereo not given)	i
CC1(c2ccccc2)OC(=O)C(=Cc2ccc(O)cc2)C(=O)O1 (stereo not given)	i
C[C@@H]1CN(C2(C(=O)NCCN3CCNC3=O)Cc3ccccc3C2)C[C@H](C)O1	i
Cc1cccc(Cc2c(C)nc3nc(SCC(=O)N4CCCC4)nn3c2C)c1	i
COc1ccc(OCCOc2ccc(OC)cc2)cc1	i
CN(Cc1ccccc1)C(=O)Cc1c(C(=O)O)[nH]c2ccccc12	i
O=[N+]([O-])c1cc(Br)cnc1NCc1ccncc1	i
Cc1ccccc1-c1c(C(F)(F)F)oc2c(C)c(O)ccc2c1=O	i
Cc1ccc(F)c(-c2ncccc2NC(=O)C(C)C)c1	i
Cc1[nH]c2ccccc2c1SCCNC(=O)c1ccc2c(c1)OCO2	i
CCCCOC(=O)C1=C(C)Nc2nnnn2C1c1ccc(F)cc1 (stereo not given)	i
O=C(CCOc1ccccc1)Nc1ccnn1C1CCN(C2CCSCC2)CC1	i
CC(=O)c1ccc(NC(=O)C(Cc2ccccc2)N2C(=O)c3ccccc3C2=O)cc1 (stereo not given)	i
Cc1cccc(N2COc3ccc(Br)cc3C2)c1	i
O=C(/C=C1\Sc2ccccc2NC1=O)NCc1ccc2c(c1)OCO2	i
SMILES	ST2 inh
COc1ccc2nc3oc(C(=O)NCCC4=CCCCC4)cc3cc2c1	i
CN(CC(=O)NCC1COc2ccccc2O1)S(=O)(=O)c1ccc2c(c1)CCC(=O)N2 (stereo not given)	i
Cn1cc(CNc2ccc(C(=O)N3CCC(Cn4cccn4)CC3)cn2)cn1	i
CN(CC(=O)Nc1ccc(F)c(F)c1)S(=O)(=O)c1ccc2c(c1)CCC(=O)N2	i
N#Cc1ccccc1N=Cc1ccc(Br)c([N+](=O)[O-])c1	30.0%*
O=C(COc1ccccc1)Nc1ccc(Cl)cc1	i
CCOc1ccc(Nc2nc(C)c([N+](=O)[O-])c(Nc3ccccc3)n2)cc1	i
N#Cc1nc(COc2ccc(Br)cc2)oc1N1CCN(Cc2ccccc2)CC1	56.0%*
Cc1ccc(Cc2nc3cc(C)c(C)cc3[nH]c2=O)c(C)c1	i
